# Assay outcomes as filed in PubChem BioAssay.
# Most compounds without a hit are left out; they make up all but 2.4% or so of the library.
# D2 PAM-1: positive allosteric modulators of human D2 dopamine receptor; P14416; potentiation, % (no concentration beside the values); hit rate 0.23% among 360,000; DiscoveRx D2 beta-arrestin cells, luminescence, 90 min; 100% = 57 uM dopamine signal; in the data active means potentiation above about 50%
#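 PathHunter D2 cells, attached overnight at 37 deg C, received compound in DMSO plus dopamine at EC20 (50 nM final) for 90 min at 37 deg C. Beta-arrestin recruitment was read as luminescence after 1 h with detection reagent at ambient temperature.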
# D2 ag-1: activates the human D2 dopamine receptor. P14416. DiscoveRx PathHunter D2 beta-arrestin, luminescence, 90 min; 100% = 57 uM dopamine signal. activation, % (test concentration not listed). hit rate 0.084% among 360,000; in the data active means activation above about 40%
#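 Agonist mode: compounds alone added to overnight-plated D2 PathHunter cells for 90 min at 37 C, with 57 uM final dopamine (EC100) defining full response. Beta-arrestin recruitment detected by chemiluminescent reagent, read after 1 h at ambient temperature.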
# D2 PAM-2: positively modulates the human D2 dopamine receptor allosterically; potentiation, % at 10 µM; HEK293 T-REx D2, calcium flux, EC20 dopamine potentiation; hit rate 0.34% among 340,000; AID 485347;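 active means potentiation over 3 SD above the plate norm, cut at about 30% in these data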; further: 0% is about no effect
#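 Potentiation of an EC20 dopamine calcium response measured kinetically over 180 s, after a preceding 180 s compound-only read flagging agonists. Cells: inducible Hek293 Trex D2 line, 4000/well, cultured overnight at 30 C before dye loading.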
# D2 antagonist: D2 dopamine receptor (human) antagonism. P14416. HEK293 TREx D2 cells, calcium flux, dopamine EC80. inhibition, % at 10 µM. hit rate 2% among 340,000. AID 485344; in the data active means inhibition above about 30%; inactive means below that, where a call was filed; further: 0% is about no effect
#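 Tetracycline-induced HEK293 TREx cells expressing D2 receptor forced-coupled to calcium signalling, loaded with no-wash calcium dye. Compounds added and calcium flux read 180 s, then dopamine added at EC80 and read a further 180 s.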
# D2 ag-2: activates the human D2 dopamine receptor. P14416. HEK293 T-REx D2 cells, calcium flux agonist mode. activation, % at 2 µM. hit rate 0.53% among 340,000;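 active means activation over 3 SD above normal in the single-dose calcium agonist read, cut at about 30% in these data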; further: 0% is about no effect
#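 Agonism scored from kinetic calcium signal (1 read/sec, 180 s) following compound pin transfer, after a 10 s baseline. Cells: HEK293 Trex line expressing inducible D2 receptor coupled to calcium, dye-loaded after overnight culture at 30 C.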
# D3 ag: activates human D3 dopamine receptor beta-arrestin recruitment; Potency, µM (doses to about 76.9 µM), for the others: at the highest dose activation, most hits filed as activators; shares compounds with D2 ag-2; hit rate 4% among 2,300; DiscoveRx D3 beta-arrestin cells, luminescence, 90 min; AID 720506;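 further: potency means the concentration at half of the fitted maximal effect; 100% = dopamine control response; nearly all actives have a fitted effect of over 70% in size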
# Target sequence (P35462 whole entry, looked up): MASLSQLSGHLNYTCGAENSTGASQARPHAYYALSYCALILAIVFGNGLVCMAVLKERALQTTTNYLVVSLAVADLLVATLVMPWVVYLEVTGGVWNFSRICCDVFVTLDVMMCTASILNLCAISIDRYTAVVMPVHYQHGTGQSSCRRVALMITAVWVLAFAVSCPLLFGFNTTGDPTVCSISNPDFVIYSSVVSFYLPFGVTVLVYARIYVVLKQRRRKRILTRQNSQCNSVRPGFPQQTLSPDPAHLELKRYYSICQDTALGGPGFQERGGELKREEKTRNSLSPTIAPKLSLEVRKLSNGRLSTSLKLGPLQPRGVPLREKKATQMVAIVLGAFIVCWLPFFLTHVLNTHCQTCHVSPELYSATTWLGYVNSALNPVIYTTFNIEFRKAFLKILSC
# D2 ag-3: counter-screen for D3 agonists: human D2 dopamine receptor agonism. shares compounds with D2 ag-2. DiscoveRx PathHunter D2 beta-arrestin, luminescence, 90 min; response scale: percent relative to full dopamine signal. Potency, µM (series often up to 76.9 µM), for inactives: at the highest dose activation, hits mostly activators. hit rate 5.9% among 2,300; further: potency means the concentration at half of the fitted maximal effect; % of control where 0% means no effect; nearly all actives have a fitted effect of over 70% in size
# An asterisk follows results filed as active; ? = inconclusive; · = no result shown. Unless noted, the call rests on the fitted dose curve; in most records, active means well fitted activation curve with a large enough effect; inconclusive means small, poorly fitted or top-dose-only effect; inactive means flat fitted curve, though single readings scatter.
SMILES,D2 PAM-1,D2 ag-1,D2 PAM-2,D2 antagonist,D2 ag-2,D3 ag,D2 ag-3
CN1CCN(c2ncnc(Cl)c2N)CC1,-12,-4,-20,-17,1,·,·
CC(C)C[C@H]1C(=O)N2CCC[C@H]2[C@]2(O)O[C@](NC(=O)[C@@H]3C=C4c5cccc6[nH]cc(c56)C[C@H]4N(C)C3)(C(C)C)C(=O)N12,?,106*,-20,72*,76*,?,1µM*
Cc1ccc(-c2cc(-c3ccc(C)cc3)[n+](-c3ccccc3)c(-c3ccc(C)cc3)c2)cc1,-88,4,1,49*,28,16%,18%
COc1ccc(CN2CCN(c3ccccc3F)CC2)cc1O,-32,11,·,·,·,15%,22%
Cc1ccc(OCC(=O)N2CCN(CCc3ccncc3)CC2)cc1C,·,·,15,·,-2,·,·
CCCCCc1nc2ccccc2c(=O)n1-c1ccc(C)cc1,·,·,9,·,-1,·,·
Cc1ccc(-n2c(/C=C/c3ccccc3)nc3ccccc3c2=O)cc1C,·,·,-13,·,1,·,·
Cc1cc2c(C(F)(F)F)cc(=O)oc2c2c1NCCC2,3,1,5,-18,20,·,·
NNC(N)=O,-4,-5,2,31*,0,-20%,-3%
CCOC(=O)c1ccccc1C(=O)OCC,-8,2,·,·,·,·,·
CCn1cc(C(=O)NCc2ccccc2)c2ccccc21,-20,-6,-32,5,1,·,·
COc1ccc(CN2CCN(Cc3ccccc3OC)CC2)cc1,-22,-3,1,-5,0,·,·
CCCCOCCCn1c(N)c(C(=O)OC(C)COC)c2nc3ccccc3nc21 (configuration not stated),-29,-8,-2,-13,-2,·,·
O=C1NC(=S)N(c2ccc(Cl)cc2)C(=O)/C1=C/N1CCN(C(=O)c2ccco2)CC1,-13,1,-9,5,26,-6%,3%
CC1CCC2C(C)C(=O)OC3OC4(C)CCC1C32OO4 (configuration not stated),62*,?,13,-3,0,·,·
COC(=O)C1=C(c2ccc(-c3ccccc3)c(F)c2)C[C@@H]2CC[C@H]1N2C(=O)NCCO,-12,-2,-2,4,0,-2%,2%
O=c1c2ccccc2nc(/C=C\c2ccc(F)cc2)n1-c1ccccc1F,·,·,-4,·,0,·,·
Cc1ccc(-n2c(/C=C\c3ccc(F)c(F)c3)nc3ccccc3c2=O)c(C)c1,·,·,15,·,·,·,·
CCC(=NCc1ccco1)c1c(O)n(-c2ccccc2C)c(=O)[nH]c1=O,-5,-1,-9,-9,0,-11%,-6%
CCC(=O)N1CC(=O)Nc2ccc(C)cc2C1c1ccc(F)cc1 (configuration not stated),·,·,13,·,-1,·,·
COC(=O)C1=C(c2ccc(OCc3ccccc3)cc2)C[C@@H]2CC[C@H]1N2C(=O)NCc1ccc(N(C)C)cc1,-7,-3,16,-4,1,-1%,4%
O=c1c2ccccc2nc(/C=C/c2ccccc2O)n1-c1ccc(Br)cc1,·,·,2,·,0,·,·
O=P(CN1CCN(c2ccccc2)CC1)(N1CCCCC1)N1CCCCC1,5,9,-1,37*,28,11%,13%
N#Cc1cc2c(nc1SCC(=O)Nc1ccc(F)c(Cl)c1)C1CCN2CC1,·,·,3,·,0,·,·
CCc1ccc(CNCCc2c[nH]c3ccccc23)cc1,-77,-3,-16,14,7,-14%,-1%
COc1cc2occc2c2oc(=O)ccc12,-23,0,-1,33*,-1,·,·
CN1/C(=C\C=Nc2ccccc2)C(C)(C)c2ccccc21,-8,3,-2,-4,1,·,·
